Ten molecules from PubChem BioAssay (Tox21) can be followed below.

The target in assay [1] is Progesterone receptor (Homo sapiens) (UniProt P06401). The assay is described as follows: qHTS assay to identify small molecule antagonists of the progesterone receptor (PR) signaling pathway (AID 1346795; active = well fitted inhibition curve with a large enough effect in the signal ratio in the repeat runs, not every such curve was filed as active; the % refers to the signal ratio). The method in brief:
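Read-out is fluorescence from the LiveBLAzer B/G FRET substrate, cleaved by a UAS-controlled beta-lactamase in PR-UAS-bla HEK293T cells after 16 hr exposure to compound plus 1 nM promegestone (final), followed by 2 hr at room temperature.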
In general terms: In qHTS, concentration-response curves come from the screen itself.

Assay [2] in a line: qHTS assay to identify small molecule agonists of the progesterone receptor (PR) signaling pathway - cell viability counter screen (AID 1346799; calls by dose curve; also: nearly all actives have a fitted effect of over 45% in size; also: potency is read from the fitted curve at half-maximal effect). The gist of the method:
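Luminescence from CellTiter-Glo, added after the beta-lactamase FRET read in the same wells, gave cytotoxicity in PR-UAS-bla HEK293T cells treated with compounds for 16 hr at 37C.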

The nature of assay [3]: qHTS assay to identify small molecule antagonists of the TGF-beta/Smad signaling pathway - cell viability counter screen (AID 1346824). Also: nearly all actives have a fitted effect of over 50% in size. The gist of the method: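 SBE-bla HEK 293T cells were plated overnight at 37 C, then given compounds in DMSO plus TGF-beta1 (added as 0.25 ng/mL solution) for 5 hr. After the bla read, CellTiter-Glo was added to the same wells and luminescence read after 30 min at room temperature.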

A short description of assay [4]: qHTS assay to identify small molecule agonists of the TGF-beta/Smad signaling pathway - cell viability counter screen (AID 1346829). Also: top concentration of the series differs between compounds; nearly all actives have a fitted effect of over 45% in size. The gist of the method:
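Tox21 qHTS format: SBE-bla HEK 293T cells treated with DMSO-dissolved compounds for 5 hr; CellTiter-Glo luminescence after 30 min at room temperature.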

Assay [5] in a line: qHTS assay to identify small molecule agonists of the TGF-beta/Smad signaling pathway (AID 1346859; active = well fitted activation curve with a large enough effect in the signal ratio in the repeat runs, not every such curve was filed as active; the % refers to the signal ratio; also: series mostly up to about 77 µM). The method in brief: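 SBE-bla HEK 293T, 4,000 cells/well, plated o/n; cpd in DMSO, 5 hr, 37 C/5% CO2; B/G FRET substrate 2 hr RT; ex 405, em 460/530 nm.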
The target of assay [6] is Thyrotropin-releasing hormone receptor (Homo sapiens) (UniProt P34981). Kind of assay: qHTS assay to identify small molecule antagonists of the thyrotropin-releasing hormone receptor (TRHR) signaling pathway (AID 1346877; active = well fitted inhibition curve with a large enough effect in the repeat runs, not every such curve was filed as active; also: series mostly up to about 51 µM). The method in brief: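 Human TRHR in HEK293 cells; inhibition of the intracellular calcium rise triggered by 1 nM TRH was followed by fluorescence over 3 min. Compounds were run at 15 concentrations, three replicates each.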
Sequence of Thyrotropin-releasing hormone receptor (Homo sapiens) (P34981 whole entry, looked up): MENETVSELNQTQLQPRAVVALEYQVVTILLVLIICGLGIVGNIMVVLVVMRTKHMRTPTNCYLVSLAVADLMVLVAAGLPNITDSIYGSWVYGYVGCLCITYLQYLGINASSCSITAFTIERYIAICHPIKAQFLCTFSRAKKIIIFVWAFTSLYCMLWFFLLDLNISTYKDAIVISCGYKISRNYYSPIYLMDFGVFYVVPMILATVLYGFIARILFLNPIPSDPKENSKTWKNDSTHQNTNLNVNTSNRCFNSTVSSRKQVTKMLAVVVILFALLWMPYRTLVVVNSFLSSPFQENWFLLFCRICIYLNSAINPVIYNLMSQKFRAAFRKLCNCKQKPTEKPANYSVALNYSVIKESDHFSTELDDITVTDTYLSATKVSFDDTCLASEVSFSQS

For assay [7] the target is unchanged. The assay is described as follows: qHTS assay to identify small molecule agonists of the thyrotropin-releasing hormone receptor (TRHR) signaling pathway (AID 1346891; calls by dose curve; also: series mostly up to about 58 µM). The gist of the method:
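Intracellular calcium rise, read as fluorescence every second for 3 min, served as the agonist signal in dye-loaded HEK293 cells expressing TRHR; each compound ran at 15 concentrations in triplicate.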

Assay [8] can be described thus: Human pregnane X receptor (PXR) small molecule agonists, qHTS cell viability counter screen (AID 1346977). Also: nearly all actives have a fitted effect of over 50% in size. The method in brief:
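PXR-Luc HepG2, 2,000 cells/well, 5% charcoal-stripped FBS; 5hr settle; cpd 24hr, 37C/5% CO2; CellTiter-Fluor at 23hr, read 1hr later (fluorescence).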

Assay [9] can be described thus: Caspase-3/7 induction in HepG2 cells by small molecules, qHTS assay (AID 1346978). Also: nearly all actives have a fitted effect of over 15% in size. The method in brief:
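Wild-type HepG2 cells (2,000/well) were settled 5 h at 37 C, 5% CO2, then exposed to compounds in DMSO for 17 h. Caspase-3/7 activity was read by luminescence 30 min after adding Caspase-Glo 3/7 reagent at room temperature.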

The nature of assay [10]: Caspase-3/7 induction in CHO-K1 cells by small molecules, qHTS assay (AID 1346980). Also: nearly all actives have a fitted effect of over 15% in size. The gist of the method:
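Wild-type cells were seeded at 1,500 per well and settled 5 hr at 37 C, 5% CO2, then exposed to DMSO-dissolved compounds for 17 hr. Caspase-Glo 3/7 reagent was added, and luminescence was read after 30min at room temperature.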

The nature of assay [11]: Caspase-3/7 induction in HepG2 cells by small molecules, qHTS cell viability counter screen (AID 1346981). Also: series mostly up to about 92 µM; nearly all actives have a fitted effect of over 30% in size. The method in brief: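 The parent HepG2 line is plated at 2,000 cells per well and rested 5 hr before compound pinning from DMSO stocks. Following a 16-hr treatment at 37 C, a fluorogenic live-cell substrate (CellTiter-Fluor) reports viability after 1 hr.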
Assay [12] deals with Cytochrome P450 2D6 (Homo sapiens) (UniProt P10635). Kind of assay: Cytochrome P450 Family 2 Subfamily D Member 6 (CYP2D6) small molecule antagonists: luciferase reporter qHTS assay (AID 1671196). Also: nearly all actives have a fitted effect of over 50% in size. Also: potency is read from the fitted curve at half-maximal effect. The method in brief:
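Quantitative HTS of Tox21 chemicals against CYP2D6 using a luminescent proluciferin substrate. After NADPH addition, 1 h room-temperature reaction; luminescence recorded 20 min post detection reagent.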

Assay [13] can be described thus: qHTS assay to identify small molecule antagonists of the progesterone receptor (PR) signaling pathway - cell viability counter screen (AID 1346798).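 Also: HEK293T PR-UAS-bla cells stimulated with the agonist R5020; series mostly up to about 92 µM; nearly all actives have a fitted effect of over 50% in size.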 The gist of the method:
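HEK293T PR-UAS-bla, 2% charcoal-stripped FBS; 4 hr pre-plate; cpd + R5020, 16 h 37C; LiveBLAzer read first; then CellTiter-Glo 30 min RT, luminescence.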

Assay [14] is described as follows: Caspase-3/7 induction in CHO-K1 cells by small molecules, qHTS cell viability counter screen (AID 1346979). Also: nearly all actives have a fitted effect of over 35% in size. Also: potency is read from the fitted curve at half-maximal effect. The gist of the method: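 Cells (CHO-K1, wild type) are plated at 1,500 per well and incubated 5hr. Test compounds in DMSO are then pinned in, followed by 16hr at 37C and 5% CO2. Viability is read by CellTiter-Fluor fluorescence after 1hr.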
Assay [15] concerns the target Nuclear receptor subfamily 1 group I member 2 (Homo sapiens) (UniProt O75469). Kind of assay: Human pregnane X receptor (PXR) small molecule agonists, qHTS assay (AID 1346982). Also: nearly all actives have a fitted effect of over 35% in size. Also: potency is read from the fitted curve at half-maximal effect. The method in brief:
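After plating in 5% charcoal-stripped FBS and a 5 hr rest, PXR-Luc HepG2 cells received compounds in DMSO. Following 24 hr at 37 C, ONE-Glo was added and light output read.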

For assay [16], the target named is Cytochrome P450 2C19 (Homo sapiens) (UniProt P33261). Kind of assay: Cytochrome P450 Family 2 Subfamily C Member 19 (CYP2C19) small molecule antagonists: luciferase reporter qHTS assay (AID 1671197). Also: series mostly up to about 120 µM; nearly all actives have a fitted effect of over 65% in size. The gist of the method:
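Relative luminescence units recorded 20 min after the detection reagent stopped a 1 h, 37C CYP2C19 reaction on proluciferin substrate, which was started by NADPH regeneration following 10 min room-temperature compound preincubation; ketoconazole positive control.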
On the technique in general: In a reporter assay the amount or activity of a reporter protein is the signal.

Assay [17] concerns the target Progesterone receptor (Homo sapiens) (UniProt P06401). The assay is described as follows: qHTS assay to identify small molecule agonists of the progesterone receptor (PR) signaling pathway (AID 1346784; calls by dose curve; also: nearly all actives have a fitted effect of over 30% in size). The gist of the method:
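Beta-lactamase reporter read-out: after 16 hr compound treatment at 37C and a further 2 hr at room temperature with LiveBLAzer B/G FRET substrate, fluorescence was measured in PR-UAS-bla HEK 293T cells grown in 2% charcoal-stripped serum.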

In assay [18] the target is Nuclear receptor subfamily 1 group I member 2 (Rattus norvegicus) (UniProt Q9R1A7). Kind of assay: Rat pregnane X receptor (rPXR) activation by small molecules, qHTS assay (AID 1346983). Also: nearly all actives have a fitted effect of over 20% in size. Conditions: rPXR luciferase reporter cells, One-Glo luminescence, 24 h; max activation: stronger effect = higher value. The gist of the method:
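Cell-based rPXR luciferase reporter assay, 2,000 cells per well, rested 5hr at 37 C before compound addition in DMSO, then 24 hr at 37 C. One-Glo reagent was added and luminescence read after 30 min at room temperature.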

In assay [19] the target is Nuclear receptor subfamily 1 group I member 2 (Homo sapiens) (UniProt O75469). Kind of assay: CYP3A4 induction through human pregnane X receptor (PXR) by small molecules, qHTS assay (AID 1346984). Also: nearly all actives have a fitted effect of over 40% in size. The method in brief: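 Human PXR activation is tracked via CYP3A4 promoter-luciferase in DPX-2 (HepG2) cells. Compounds treat cells for 24hr at 37C, and luminescence is read after One-Glo.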
Sequence of Nuclear receptor subfamily 1 group I member 2 (Homo sapiens) (O75469 whole entry, looked up): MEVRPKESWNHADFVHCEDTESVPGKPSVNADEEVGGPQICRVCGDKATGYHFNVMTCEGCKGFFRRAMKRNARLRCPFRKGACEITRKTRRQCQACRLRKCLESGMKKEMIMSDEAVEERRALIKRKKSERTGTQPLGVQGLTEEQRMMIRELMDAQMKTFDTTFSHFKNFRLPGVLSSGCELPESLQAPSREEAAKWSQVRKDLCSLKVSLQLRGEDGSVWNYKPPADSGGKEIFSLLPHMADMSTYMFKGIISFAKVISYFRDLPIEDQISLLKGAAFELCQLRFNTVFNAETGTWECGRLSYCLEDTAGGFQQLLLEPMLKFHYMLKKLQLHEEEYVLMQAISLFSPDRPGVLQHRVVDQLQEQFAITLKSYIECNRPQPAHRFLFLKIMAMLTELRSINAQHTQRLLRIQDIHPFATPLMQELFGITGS

For assay [20] the target is unchanged. Kind of assay: Human pregnane X receptor (PXR) activation by small molecules, qHTS assay (AID 1346985). Also: nearly all actives have a fitted effect of over 40% in size. The method in brief: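 DPX-2 cells (HepG2 co-transfected with a PXR response element and a CYP3A4-promoter luciferase construct) were seeded at 2,000 per well, rested 5 hr at 37C, then exposed to DMSO-dissolved compounds for 24 hr. Activation was read as luciferase luminescence.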

Structures are written as SMILES. A number with no mark means an inactive call. Inconclusive results are not listed. Activity calls are given as the source filed them. Unless noted, calls follow the shape of the dose curve; as a rule, active = well fitted curve in the direction sought with a large enough effect in the repeat runs; inconclusive = weak or mixed curves; inactive = no such curve, though single readings can be large; an effect the other way counts as inactive or inconclusive.
% is scaled to controls: 0 for no effect and ±100 for the full control effect.

Sequence of Cytochrome P450 2D6 (Homo sapiens) (P10635 whole entry, looked up): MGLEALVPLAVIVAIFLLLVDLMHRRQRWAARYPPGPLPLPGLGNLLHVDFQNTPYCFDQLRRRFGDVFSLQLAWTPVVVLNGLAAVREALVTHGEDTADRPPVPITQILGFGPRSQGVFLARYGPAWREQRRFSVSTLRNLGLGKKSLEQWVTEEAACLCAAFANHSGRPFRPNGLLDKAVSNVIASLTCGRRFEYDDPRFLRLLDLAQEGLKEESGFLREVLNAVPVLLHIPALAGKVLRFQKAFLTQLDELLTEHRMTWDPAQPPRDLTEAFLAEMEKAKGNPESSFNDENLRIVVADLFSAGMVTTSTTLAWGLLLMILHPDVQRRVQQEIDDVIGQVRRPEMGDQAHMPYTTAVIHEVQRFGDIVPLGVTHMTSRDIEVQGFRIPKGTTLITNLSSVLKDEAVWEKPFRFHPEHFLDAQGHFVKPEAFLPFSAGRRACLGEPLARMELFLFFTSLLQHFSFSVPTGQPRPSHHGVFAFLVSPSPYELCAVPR
Sequence of Progesterone receptor (Homo sapiens) (P06401 whole entry, looked up): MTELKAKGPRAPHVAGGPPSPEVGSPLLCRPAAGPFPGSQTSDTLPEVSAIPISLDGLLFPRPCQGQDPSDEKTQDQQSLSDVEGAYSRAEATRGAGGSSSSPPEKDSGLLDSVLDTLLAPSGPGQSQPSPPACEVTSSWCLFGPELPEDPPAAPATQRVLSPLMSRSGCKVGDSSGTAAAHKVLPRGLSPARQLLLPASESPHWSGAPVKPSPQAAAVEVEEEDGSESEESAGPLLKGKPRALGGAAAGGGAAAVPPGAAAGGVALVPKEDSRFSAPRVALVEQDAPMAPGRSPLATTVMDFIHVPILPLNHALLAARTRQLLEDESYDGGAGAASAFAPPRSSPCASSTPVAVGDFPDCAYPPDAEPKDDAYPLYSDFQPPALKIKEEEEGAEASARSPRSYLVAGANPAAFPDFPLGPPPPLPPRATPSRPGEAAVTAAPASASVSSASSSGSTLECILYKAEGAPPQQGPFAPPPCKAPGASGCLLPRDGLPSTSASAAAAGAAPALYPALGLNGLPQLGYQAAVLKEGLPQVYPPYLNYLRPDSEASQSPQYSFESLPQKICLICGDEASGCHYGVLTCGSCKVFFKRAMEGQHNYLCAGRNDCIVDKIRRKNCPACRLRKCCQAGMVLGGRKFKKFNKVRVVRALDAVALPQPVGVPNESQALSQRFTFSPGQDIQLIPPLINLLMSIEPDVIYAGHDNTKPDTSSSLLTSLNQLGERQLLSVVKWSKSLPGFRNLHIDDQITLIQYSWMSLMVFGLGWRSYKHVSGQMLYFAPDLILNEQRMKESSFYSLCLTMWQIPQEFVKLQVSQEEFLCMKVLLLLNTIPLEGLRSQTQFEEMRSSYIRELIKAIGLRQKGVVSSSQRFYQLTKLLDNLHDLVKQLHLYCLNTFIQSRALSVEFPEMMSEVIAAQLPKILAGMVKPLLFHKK
Sequence of Cytochrome P450 2C19 (Homo sapiens) (P33261 whole entry, looked up): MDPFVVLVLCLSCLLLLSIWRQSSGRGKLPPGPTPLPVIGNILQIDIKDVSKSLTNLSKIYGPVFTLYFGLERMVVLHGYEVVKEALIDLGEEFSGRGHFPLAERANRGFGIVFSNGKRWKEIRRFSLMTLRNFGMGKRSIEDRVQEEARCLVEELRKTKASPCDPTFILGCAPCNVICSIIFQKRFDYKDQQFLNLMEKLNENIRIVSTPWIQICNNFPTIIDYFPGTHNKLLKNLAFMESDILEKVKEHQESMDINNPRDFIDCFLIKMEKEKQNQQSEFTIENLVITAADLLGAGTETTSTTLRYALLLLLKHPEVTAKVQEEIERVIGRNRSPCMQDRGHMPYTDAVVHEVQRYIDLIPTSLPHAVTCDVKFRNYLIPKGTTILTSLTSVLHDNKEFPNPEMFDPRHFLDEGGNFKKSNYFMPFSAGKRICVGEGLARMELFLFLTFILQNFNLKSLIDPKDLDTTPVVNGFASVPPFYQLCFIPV
Sequence of Nuclear receptor subfamily 1 group I member 2 (Rattus norvegicus) (Q9R1A7 whole entry, looked up): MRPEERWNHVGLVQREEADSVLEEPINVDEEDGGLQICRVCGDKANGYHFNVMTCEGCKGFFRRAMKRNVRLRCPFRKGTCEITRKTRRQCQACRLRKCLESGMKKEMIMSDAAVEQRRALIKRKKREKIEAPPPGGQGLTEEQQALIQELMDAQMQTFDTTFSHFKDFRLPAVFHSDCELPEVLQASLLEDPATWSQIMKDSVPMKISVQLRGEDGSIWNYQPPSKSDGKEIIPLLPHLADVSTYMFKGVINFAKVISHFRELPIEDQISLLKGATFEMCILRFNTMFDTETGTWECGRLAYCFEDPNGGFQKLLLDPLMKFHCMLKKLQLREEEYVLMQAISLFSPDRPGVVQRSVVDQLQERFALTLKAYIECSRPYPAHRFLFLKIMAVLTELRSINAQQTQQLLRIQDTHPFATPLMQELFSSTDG

`CCCCCCCCCCCCC(=O)O`: the Potency result in assay [1], in assay [3], in assay [4], in [7], in assay [8] and in assay [10] was “inactive” each time. Moreover, the Potency result in assay [11] and in [12] was “inactive” throughout. Further, the Potency in assay [2] is 19.4 µM (active). Moreover, the result in assay [5], in assay [6] and in assay [9] was inactive.
As for `O=C(O)c1cn(C2CC2)c2cc(Cl)c(F)cc2c1=O`, the Potency result in [1], in assay [13], in assay [2], in assay [3], in assay [4] and in [7] was “inactive” in each case. Moreover, the Potency result in [8], in [14], in assay [10], in assay [11], in [15] and in assay [12] was “inactive” in each case. Also, the Potency result in assay [16] was “inactive”. In addition, the result in assay [6] and in [9] was inactive.
On to `O=C(Cl)c1ccc([N+](=O)[O-])cc1`, for which the Potency entry in assay [2], in [3], in assay [4], in assay [7], in [8] and in [10] was “inactive” in each case. In [16], the Potency result was “inactive”. Further, the molecule was classed as inactive in assay [5] and in [6]. The Potency in [15] is 5.35 µM (active).
Consider `Oc1ccc2c(c1)OCO2`, for which the molecule was called inactive in assay [17] and in [5]. In addition, the Potency entry in assay [2], in [3], in [4], in assay [8], in assay [14] and in [10] was “inactive” each time. In addition, the Potency entry in assay [11] and in [15] was “inactive” each time. Also, in [12], the Potency was 39.6 µM (active).
On to `CN(C(=O)CCCOc1ccc2[nH]c(=O)ccc2c1)C1CCCCC1`, for which the molecule was classed as inactive in assay [17] and in assay [6]. Also, the Potency result in assay [3], in [4], in assay [7], in assay [8], in assay [10] and in assay [11] was “inactive” each time. Besides, the Potency entry in [12] was “inactive”. Moreover, the Potency in assay [15] is 15 µM (active).
On to `CC(C)(C)C(=O)OCOP(=O)(COCCn1cnc2c(N)ncnc21)OCOC(=O)C(C)(C)C`, for which the result in assay [17] and in assay [5] was inactive. The Potency entry in [3], in assay [10], in assay [11], in assay [19], in assay [20] and in assay [12] was “inactive” each time. Moreover, the Potency entry in assay [16] is “inactive”. In addition, the Potency in [15] is 11.9 µM (active). Moreover, the max activation in assay [18] is -2.44%.
Turning to `CC(C)(C)c1cc(O)c(C(C)(C)C)cc1O`, the outcome in assay [17], in [5] and in assay [9] was inactive. The Potency result in [4] and in [10] was “inactive” in each case. Moreover, in assay [14], the Potency is 61.1 µM (active).
As for `CNCC[C@@H](Oc1ccccc1C)c1ccccc1`, the call in assay [17], in assay [5] and in [9] was inactive. The Potency result in [3], in [4], in assay [10], in assay [11] and in assay [15] was “inactive” throughout.
For the molecule `O=S(=O)(O)c1ccc(O)c2ncccc12`, the result in assay [17], in assay [5] and in assay [9] was inactive. The Potency result in assay [2], in assay [3], in [4], in assay [8], in [10] and in [15] was “inactive” each time. In addition, the Potency entry in [16] is “inactive”.
On to `NC1CCN(c2nc3c(cc2F)c(=O)c(C(=O)O)cn3-c2ccc(F)cc2F)C1` (stereo unspecified), for which the Potency entry in assay [13], in assay [3], in assay [4], in assay [7], in assay [8] and in assay [10] was “inactive” each time. The Potency result in assay [11], in assay [12] and in assay [16] was “inactive” throughout. The molecule was called inactive in assay [5], in assay [6] and in assay [9]. In addition, the max activation in assay [18] was -4.88%.
